SARS PLP yeast = qHTS of Yeast-based Assay for SARS-CoV PLP; S. cerevisiae expressing SARS-CoV PLpro, growth rescue; hit rate 0.19% among 330,000; AID 485353, 2010; Potency, µM (doses to about 32.9 µM), inactives show top-dose activity, positive = growth rescue, most hits filed as activators; calls by dose curve; note: 0% is about no effect; nearly all actives have a fitted effect of over 55% in size
Pf growth 48h = Primary qHTS for delayed death inhibitors of the malarial parasite plastid, 48 hour incubation | P. falciparum luciferase growth in erythrocytes, 48 h | Potency, µM (series often up to 28.7 µM), for the others: top-dose activity change, negative = inhibition, actives largely listed as inhibitors | hit rate 5.9% among 310,000 | AID 504832, 2011; note: % is set by controls: 0 for no effect and ±100 for the full control effect
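First compound was added to culture medium, then infected red cells at 0.1% parasitemia and 2% hematocrit (final). After incubation at 37 C under 5% CO2, luciferase detection reagent was dispensed and light output recorded.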
Pf growth 96h = Primary qHTS for delayed death inhibitors of the malarial parasite plastid, 96 hour incubation; P. falciparum luciferase reporter growth, 96 h; Potency, µM (top dose mostly 28.7 µM), inactives show at the highest dose activity change, negative = inhibition, usual class: inhibitors; hit rate 6.9% among 320,000; AID 504834, 2011; note: % is set by controls: 0 for no effect and ±100 for the full control effect
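Plates of compound plus infected erythrocytes (2% hematocrit, 0.05% parasitemia final) incubate 96 hours, 37 C, 5% CO2. Detection reagent added; reduced luminescence from the parasites' luciferase reporter flags inhibition.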
Sm TGR block = qHTS Assay for the Inhibitors of Schistosoma Mansoni Peroxiredoxins; Schistosoma mansoni thioredoxin glutathione reductase (TGR), Q962Y6; Potency, µM (top dose mostly 114 µM), for the others: at the top dose activity change, negative = inhibition, usual class: inhibitors; hit rate 3% among 360,000; purified TGR, DTNB reduction, TNB absorbance 405 nm; AID 485364, 2010; note: % is set by controls: 0 for no effect and ±100 for the full control effect; nearly all actives have a fitted effect of over 60% in size
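Kinetic colorimetric format: TGR-catalysed, NADPH-driven DTNB reduction monitored via TNB absorbance. Enzyme dispensed at 20 nM; compound exposure 15 min at room temperature before reaction start.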
Starred values were filed as active, the others as inactive; [ ] = remark or other dose. Only some compounds are listed: those with a hit (about 12% of all), similar ones and a draw of the others. Unless noted, calls come from the whole dose curve; as a rule, active = well fitted curve in the direction sought with a large enough effect; inconclusive = small, poorly fitted or top-dose-only effect, or another doubt; inactive = no such curve, though single readings can be large; an effect the other way counts as inactive or inconclusive. Potency is the fitted concentration of half-maximal effect.

What do the screens show for `O=C(/C=C/c1ccccc1)Nc1sc2c(c1C(=O)O)CCC2`?
SARS PLP yeast: -2%; Pf growth 48h: 50%; Pf growth 96h: 72%; Sm TGR block: inconclusive

What do the screens show for `Cn1c(=O)oc2cc(S(=O)(=O)NCCC(=O)NCc3ccc(F)cc3)ccc21`?
SARS PLP yeast: -9%; Pf growth 48h: 4%; Pf growth 96h: 13µM*; Sm TGR block: 8%

How did Cc1cn2c(=O)cc(COc3ccccc3NC(=O)c3ccc(Cl)cc3)nc2s1 do in these assays?
Sm TGR block: -1%

Results for CC(=O)n1cc([C@@H]2C=C(C(=O)N3CCOCC3)O[C@H](OCc3ccc(CO)cc3)C2)c2ccccc21 ?
SARS PLP yeast: 0%; Pf growth 48h: inconclusive; Pf growth 96h: inconclusive; Sm TGR block: inconclusive

Results for O=C(C1=C[C@H](c2ccccc2)C[C@H](OCCCCO)O1)N1CCN(Cc2ccc3c(c2)OCO3)CC1 ?
SARS PLP yeast: 1%; Pf growth 48h: inconclusive; Pf growth 96h: inconclusive; Sm TGR block: -12%

What do the screens show for `CCOC(=O)CSC1=Nc2ccccc2C2=NC(CCC(=O)NCc3ccc(OC)cc3)C(=O)N12` (stereo unspecified)?
Sm TGR block: 7%

Results for CCCCCOc1ccc(NC(=O)CSc2cccc3cccnc23)cc1 ?
SARS PLP yeast: 18%; Pf growth 48h: 10µM*; Pf growth 96h: 5.2µM*; Sm TGR block: -5%

What do the screens show for `N#Cc1ccc(CN2CCN(C(=O)c3cc(Cl)c4c(c3)OCCO4)CC2)cc1`?
SARS PLP yeast: -7%; Pf growth 48h: inconclusive; Pf growth 96h: 9%; Sm TGR block: -21%

How did O=C(CN1CCN(c2cccc(Cl)c2)CC1)NCc1ccccc1 do in these assays?
SARS PLP yeast: -10%; Pf growth 48h: 1%; Pf growth 96h: 10µM*; Sm TGR block: 0%

Results for Cc1c(C(=O)c2ccccc2C(=O)O)sc2ccccc12 ?
SARS PLP yeast: 0%; Pf growth 48h: -1%; Pf growth 96h: 0%; Sm TGR block: 2%

Results for CCCc1nc(-c2cc3ccc(C)cc3[nH]c2=O)no1 ?
SARS PLP yeast: -1%; Pf growth 48h: 6%; Pf growth 96h: 3.7µM*; Sm TGR block: 0%

Results for CC(C)N(C(=O)Cn1c(=O)oc2ccccc21)c1ccccc1 ?
SARS PLP yeast: 0%; Pf growth 48h: -18%; Pf growth 96h: 48%; Sm TGR block: -8%

Results for Oc1ccc(NCc2cccc(OCc3ccccc3)c2)cc1 ?
SARS PLP yeast: -1%; Pf growth 48h: -5%; Pf growth 96h: -26%[5.75 µM]; Sm TGR block: 13µM*

Results for COc1cc2c(cc1OC)-c1cc(N3CCc4ccccc43)nc(=O)n1CC2 ?
SARS PLP yeast: 0%; Pf growth 48h: inconclusive; Pf growth 96h: 12µM*; Sm TGR block: 1%

Results for CCOn1c(=O)c(-c2cccs2)[n+]([O-])c2ccccc21 ?
SARS PLP yeast: -3%; Pf growth 96h: -36%; Sm TGR block: -28%

How did CCC(CC)N1CCN(C(=O)c2cccc(Cl)c2)CC1 do in these assays?
SARS PLP yeast: -7%; Pf growth 48h: 16%; Pf growth 96h: 13µM*; Sm TGR block: 10%

What do the screens show for `COc1ccc(CNC(=O)c2ccc(-c3nc(CSc4ccccc4)c(C)o3)cc2)cc1`?
Sm TGR block: -9%

Results for COc1ccc(N=C2C(=Nc3ccc(OC)cc3)N(c3ccc(OC)cc3)C(=S)N2C)cc1 ?
SARS PLP yeast: -2%; Pf growth 48h: 5.2µM*; Sm TGR block: -1%

What do the screens show for `COc1cccc(/C=N/NC(=O)c2ccc3nc[nH]c3c2)c1O`?
SARS PLP yeast: 0%; Pf growth 48h: inconclusive; Pf growth 96h: -28%; Sm TGR block: -13%

Results for O=C(/C=C/c1ccc(Cl)cc1)Nc1ccccc1N1CCOCC1 ?
SARS PLP yeast: -5%; Pf growth 48h: 34%; Pf growth 96h: 15µM*; Sm TGR block: -14%

How did CCOc1ccc2[nH]c3c(NCCCOC)ncnc3c2c1 do in these assays?
SARS PLP yeast: 20%; Pf growth 96h: inconclusive; Sm TGR block: -1%

Results for COc1cccc(CNC(=O)CNS(=O)(=O)c2ccc(Br)s2)c1 ?
SARS PLP yeast: 2%; Pf growth 48h: -14%; Pf growth 96h: inconclusive; Sm TGR block: 0%

How did CC(C)C[C@@H](NC(=O)[C@@H](Cc1ccccc1)NC(=O)c1cnccn1)B(O)O do in these assays?
Pf growth 48h: 0.12µM*; Pf growth 96h: 0.034µM*

What do the screens show for `O=C1CC(=O)N(Cc2ccco2)C(=S)N1`?
SARS PLP yeast: 11%; Pf growth 96h: 71%; Sm TGR block: 1.8µM*

How did CCCC[C@@H]1C=C(C(=O)O)[C@H](c2ccc(Cl)cc2)N1S(=O)(=O)c1ccc(C)cc1 do in these assays?
SARS PLP yeast: 0%

Results for CCn1c(CNC(=O)COc2ccc(C(C)C)cc2)nnc1SCC(=O)NC1CCCCC1C (stereo unspecified) ?
SARS PLP yeast: -6%; Pf growth 48h: 12µM*; Pf growth 96h: 10µM*; Sm TGR block: -4%

How did CSCC(=O)N1CCC(n2nccc2NC(=O)CCCc2ccccc2)CC1 do in these assays?
SARS PLP yeast: -2%; Pf growth 48h: -16%; Pf growth 96h: -7%; Sm TGR block: 8%

How did Fc1ccc(Sc2nc(-c3ccccc3)nnc2C(F)(F)F)cc1 do in these assays?
SARS PLP yeast: -1%; Pf growth 48h: 8.3µM*; Pf growth 96h: 13µM*; Sm TGR block: inconclusive

What do the screens show for `O=C(O)c1cccc(NC(=O)c2ccc(S(=O)(=O)c3ccccc3)cc2)c1`?
SARS PLP yeast: -5%; Pf growth 48h: 46%; Pf growth 96h: 12µM*; Sm TGR block: 0%

How did Cc1ccc(N=C(NOCc2ccc(Cl)cc2Cl)c2nonc2N)c(C)c1 do in these assays?
SARS PLP yeast: -19%; Pf growth 96h: 12µM*; Sm TGR block: 19%

What do the screens show for `CCCn1c(=N)c(C(=O)NCc2ccc3c(c2)OCO3)cc2c(=O)n3cccc(C)c3nc21`?
SARS PLP yeast: 5%; Pf growth 48h: 1µM*; Pf growth 96h: 8%; Sm TGR block: 4%

How did COc1ccc2[nH]c(=O)c(C(c3nnnn3C(C)(C)C)N(Cc3ccco3)CC3CCCO3)cc2c1 (stereo unspecified) do in these assays?
SARS PLP yeast: 8%; Pf growth 48h: 9.3µM*; Pf growth 96h: 5.9µM*; Sm TGR block: inconclusive

What do the screens show for `O=C(O)c1ccccc1-c1ccc(C=C2C(=O)N(c3ccccc3)C(=S)N(c3ccccc3)C2=O)o1`?
SARS PLP yeast: 0%; Pf growth 48h: 24%; Pf growth 96h: 12µM*; Sm TGR block: 8.9µM*

Screening data from PubChem BioAssay.
